The values that follow come from PubChem BioAssay (NCI).

About 79,000 compounds went through this panel and 15% of them were active in at least one assay; those are over-represented in the sample as a whole. Unmarked numbers belong to inactive results. Active and inactive are the calls of the source. No stated cut-off is given here; in the data, active means growth inhibition above about 70%; inactive means the rest.

A short description of test [1]: NCI Yeast Anticancer Drug Screen. Data for the rad50 strain (AID 155).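 Further: 0% = growth of vehicle-only cultures of the same strain.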 Conditions: S. cerevisiae rad50 strain growth inhibition; at 50.0 µM; active compounds read high. In a few lines:
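Compounds were tested on a yeast strain with an engineered DNA damage repair alteration; the reported value is growth inhibition normalised to vehicle treatment.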

A short description of test [2]: NCI Yeast Anticancer Drug Screen. Data for the mec2-1 strain (AID 157). Conditions: S. cerevisiae mec2-1 strain, at 50.0 µM, active compounds read high. The method in brief: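 Compounds were applied to mec2-1 yeast cells. Their growth was then compared with that of vehicle-treated cultures to give growth inhibition.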
The nature of test [3]: NCI Yeast Anticancer Drug Screen. Data for the sgs1 mgt1 strain (AID 161).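 Further: 0% = growth of cultures given vehicle only.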 Conditions: S. cerevisiae sgs1 mgt1 strain, at 50.0 µM, active compounds read high. The method in brief:
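Percent growth inhibition was derived by comparing compound-exposed mutant yeast with vehicle-exposed cultures. The strain carries alterations in DNA damage repair.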

Test [4] can be described thus: NCI Yeast Anticancer Drug Screen. Data for the cln2 rad14 strain (AID 165).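 Further: 0% = growth equal to vehicle treated cultures.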 Conditions: S. cerevisiae cln2 rad14 strain, at 50.0 µM, active compounds read high. The method in brief:
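Strain: cln2 rad14 yeast, altered in cell cycle control and DNA damage repair. Read-out: growth inhibition vs vehicle.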

The nature of test [5]: NCI Yeast Anticancer Drug Screen. Data for the bub3 strain (AID 167). Conditions: S. cerevisiae bub3 mutant strain, at 50.0 µM, active compounds read high. The method in brief:
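Growth of a checkpoint-deficient yeast mutant is measured after compound exposure. Values represent inhibition relative to vehicle.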

A short description of test [6]: NCI Yeast Anticancer Drug Screen. Data for the mlh1 rad18 strain (AID 175). To be noted: S. cerevisiae mlh1 rad18 strain growth inhibition; at 50.0 µM; active compounds read high. In a few lines: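 A repair-deficient yeast strain is exposed to test compound, and growth is scored relative to vehicle-treated controls.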

As to `CC(=O)Nc1ccc(S(=O)(=O)N2c3ccccc3Sc3ccccc32)cc1`, the growth inhibition in test [1] was 8.95%; in test [2], -5.9%; in test [3], 4.95%; in test [4], 3.05%; in test [5], -1.5%; in test [6], 4.2%.
For the compound `CCOC(OCC)N(C)C`, the growth inhibition in test [1] was -14.9%; in test [2], -5.25%; in test [3], -3.05%; in test [4] it was -4.8%; in test [5] it was -5.5%; in test [6] it was -26.8%.
For the compound `C[C@@]12CCC(=O)C=C1CC[C@H]1C2CC[C@]2(C)C1CC[C@H]2C(=O)COC(=O)CCC(=O)O` (stereo partly drawn), the growth inhibition in test [1] was -1.85%; in test [2], -7.8%; in test [3], 21.1%; in test [4], -22.4%; in test [5] it was 2.55%; in test [6], -33.7%.
Turning to `COc1cc(C2C(C(=O)NCc3ccccc3)=C(C)NC(C)=C2C(=O)NCc2ccccc2)ccc1O`, the growth inhibition in test [1] was -27.1%; in test [2], -11.1%; in test [3] it was -23.9%; in test [4], -3.9%; in test [5], -7%; in test [6] it was -21.2%.
As to `CC(C)=CCC/C(C)=C\COC=O`, the growth inhibition in test [1] is 23%; in test [2] it was 12.4%; in test [3], 18.9%; in test [4], 6.45%; in test [5], 13.8%; in test [6] it was 50.9%.
With `NC(=O)C1CCCCC1C(N)=O` (stereo not drawn), the growth inhibition in test [1] is -15%; in test [2], -20.1%; in test [3], -25.6%; in test [4] it was -29.5%; in test [5], -27.8%; in test [6] it was -15.3%.
Consider `CC1=C(C)C(=O)C=CC1=O`, for which the growth inhibition is 19.9% in test [1]; 6.3% in test [2]; 5.3% in test [3]; -1% in test [4]; 3.95% in test [5]; 12% in test [6].
`CCOC(=O)c1ccc(N(C=O)CCC(OCC)OCC)cc1`: the growth inhibition is -2.25% in test [1]; -5.75% in test [2]; 4.35% in test [3]; -49.4% in test [4]; 17.9% in test [5]; -0.3% in test [6].
For the compound `CC1(C)OCC2(CO1)CSCCCSCC1(COC(C)(C)OC1)CSCCCSC2`, the growth inhibition in test [1] was -5.65%; in test [2], -12.9%; in test [3] it was -8.75%; in test [4], -11.8%; in test [5] it was -25.5%; in test [6] it was -3.8%.
For the compound `C/C=C(\Cl)C=O`, the growth inhibition was 12.4% in test [1]; 5% in test [2]; -22.9% in test [3]; -9.7% in test [4]; 3.5% in test [5]; 11.2% in test [6].
As to `CCCCCCCCCCC(C(=O)O)C1(C(=O)O)CCC(=O)O1` (stereo not drawn), the growth inhibition is -15.7% in test [1]; -32.4% in test [2]; -5.8% in test [3]; 11.4% in test [4]; -9.4% in test [5]; -5.25% in test [6].
As for `Cc1ccc(C(=O)/C=C(\C(=O)c2ccccc2)c2ccccc2)cc1C`, the growth inhibition in test [1] was 12.5%; in test [2] it was 14.8%; in test [3], 1.85%; in test [4], 11.7%; in test [5] it was 11.3%; in test [6] it was 9.65%.
Turning to `CC1(C)N=C(C2CCCN2C(=O)OCc2ccccc2)OC1=O` (stereo not drawn), the growth inhibition in test [1] was -43%; in test [2] it was -20.7%; in test [3], -38.1%; in test [4], -1.75%; in test [5], 12.3%; in test [6] it was -28.6%.
As to `C1C[OH+]CC[OH+]CCNCC[OH+]CC[OH+]CCN1.Cl.[Cl-].[Pt+4]`, the growth inhibition in test [1] is 8.7%; in test [2], -9.3%; in test [3] it was 6.25%; in test [4], 10.4%; in test [5] it was -3.65%; in test [6], 7%.
With `O=[N+]([O-])c1ccc(N=CC2CCC=CO2)cc1` (stereo not drawn), the growth inhibition in test [1] was -4.3%; in test [2] it was 17.8%; in test [3], -10.2%; in test [4], -27.9%; in test [5], -9.4%; in test [6], -14.9%.
Consider `CC(=O)c1cccc(NC(=O)Nc2cccc(C)n2)c1`, for which the growth inhibition is -9.55% in test [1]; 32.8% in test [2]; 11.9% in test [3]; -24.6% in test [4]; 8.55% in test [5]; 12.6% in test [6].
For the compound `C/C=C\c1ccc2oc(-c3ccc4c(c3)OCO4)c(C)c2c1`, the growth inhibition in test [1] was 3.2%; in test [2], 9.9%; in test [3], 6.15%; in test [4], -57.8%; in test [5], -4.6%; in test [6] it was -11.3%.
With `N#C/C(=N\N=C(/C#N)c1ccc(Cl)cc1)c1ccc(Cl)cc1`, the growth inhibition is -5.8% in test [1]; -1.85% in test [2]; -5.5% in test [3]; -6.4% in test [4]; -4.25% in test [5]; -5.15% in test [6].
Regarding `CC(=O)OC1CCC2(C)C(=CCC3C2CCC2(C)C3CCC23SCCS3)C1` (stereo not drawn), the growth inhibition was 24% in test [1]; -3% in test [2]; 4.25% in test [3]; -60.1% in test [4]; -2.9% in test [5]; 9.6% in test [6].
Turning to `Nc1cccc(N)n1`, the growth inhibition was 7.65% in test [1]; -12.2% in test [2]; -15.8% in test [3]; 5.7% in test [4]; -0.7% in test [5]; -14.6% in test [6].
Consider `C/C(=N\NS(=O)(=O)c1ccc(N)cc1)c1ccc(C)cc1C`, for which the growth inhibition in test [1] was -12.9%; in test [2], -19.6%; in test [3], 0.8%; in test [4] it was -5.25%; in test [5], -28.6%; in test [6] it was -16.5%.
In the case of `CN1NC(=O)CC1c1ccccc1` (stereo not drawn), the growth inhibition in test [1] was 18.9%; in test [2], -3.65%; in test [3], -10.8%; in test [4], 11.1%; in test [5], 0.25%; in test [6] it was 5.45%.
As for `Nc1cc(Nc2ccc(Cl)[nH]c2=S)nc(N)n1`, the growth inhibition is 31.1% in test [1]; 13.8% in test [2]; 11.5% in test [3]; 20.6% in test [4]; 18.4% in test [5]; 15.2% in test [6].
For `CC1(C)CCC2(C)CC=C3C(C)(CCC4C3(C)CCC3C(C)(C)C(O)CCC43C)C2C1` (stereo not drawn), the growth inhibition was 0.9% in test [1]; -4.2% in test [2]; -23.2% in test [3]; -10.3% in test [4]; -18% in test [5]; -10.4% in test [6].
In the case of `Cc1cccc(N=C(Nc2cccc(C)n2)Nc2cccc(C)n2)n1`, the growth inhibition in test [1] is 31.3%; in test [2], 15.8%; in test [3], 35.6%; in test [4], 36.9%; in test [5], 25.9%; in test [6] it was 31.1%.
For the compound `CCCCCCCCCCCCC#N`, the growth inhibition in test [1] was -20.8%; in test [2], -16.1%; in test [3], -1.15%; in test [4], -32.9%; in test [5], -5.2%; in test [6], 7.85%.
Take `CC(=O)[C@@]1(O)CC[C@H]2[C@@H]3C[C@H](C)C4=CC(=O)C=C[C@]4(C)[C@@]3(F)[C@@H](O)C[C@@]21C`: the growth inhibition in test [1] was -24.1%; in test [2] it was 9.65%; in test [3], -11.1%; in test [4], -33%; in test [5] it was -4.5%; in test [6], -22.1%.
Turning to `O=C(O)C(CSC(c1ccccc1)(c1ccccc1)c1ccccc1)NSc1ccccc1[N+](=O)[O-]` (stereo not drawn), the growth inhibition in test [1] was 96.2% (active); in test [2], 97.2% (active); in test [3], 97.7% (active); in test [4], 96.5% (active); in test [5] it was 95.6% (active); in test [6], 97.8% (active).
Take `Cc1cc2c(cc1C)NC(=O)C(NC(=O)c1ccc(Cl)cc1)C=N2` (stereo not drawn): the growth inhibition is -0.55% in test [1]; 15.6% in test [2]; 15.1% in test [3]; -27.4% in test [4]; 5.95% in test [5]; 2.95% in test [6].
On to `CCOc1ccc(CCC(=O)O)cc1`, for which the growth inhibition was 3.55% in test [1]; -9% in test [2]; -1.65% in test [3]; 2.8% in test [4]; -6.1% in test [5]; 12.1% in test [6].
As for `NS(=O)(=O)c1ccc(NC(=O)CC(=O)c2ccccc2)cc1`, the growth inhibition was -57.4% in test [1]; -32.7% in test [2]; -36% in test [3]; 0.35% in test [4]; -25.6% in test [5]; -38% in test [6].
As for `COc1ccc(C(=O)c2ccccc2)c(N)c1`, the growth inhibition was 11.2% in test [1]; 13.1% in test [2]; -2.4% in test [3]; -18.9% in test [4]; -17.9% in test [5]; 10.4% in test [6].
As to `C/C(=N\Nc1ccc([N+](=O)[O-])cc1[N+](=O)[O-])C1(C)CC=CCC1C` (stereo not drawn), the growth inhibition in test [1] was -3.9%; in test [2], -3.35%; in test [3] it was 0.4%; in test [4] it was 6.05%; in test [5] it was -1.7%; in test [6], -1.45%.
Consider `CCN(CC)C1=Nc2ccccc2N(c2ccccc2)C(=S)C1`, for which the growth inhibition in test [1] is 46.9%; in test [2], 25.5%; in test [3] it was 30.1%; in test [4] it was 13.9%; in test [5], 36.2%; in test [6], 51.2%.
As for `C/C=C(\C)C(=O)N/N=C\C=C\c1ccccc1`, the growth inhibition in test [1] is -12.2%; in test [2], -10.8%; in test [3], 0.95%; in test [4], -44.8%; in test [5], -16.1%; in test [6], -7.05%.
For `Cc1ccc(C(=O)Nc2ccc(CP(=O)(O)O)cc2)cc1NC(=O)c1cccc(N)c1`, the growth inhibition was -27.2% in test [1]; -14.7% in test [2]; -20.4% in test [3]; 0.9% in test [4]; -9% in test [5]; 4.15% in test [6].
With `CSc1n[n+]2c(s1)SCCC2`, the growth inhibition is -19.8% in test [1]; -27.2% in test [2]; 0.05% in test [3]; 5.45% in test [4]; -8.7% in test [5]; 0.05% in test [6].
On to `COc1ccc(C(=O)NC(=S)Nc2cccc([N+](=O)[O-])c2)cc1`, for which the growth inhibition was -7.3% in test [1]; 29.9% in test [2]; 35.5% in test [3]; -21.6% in test [4]; 24.6% in test [5]; 27.7% in test [6].
